SF-1 inh = SF-1 (human) inhibition; inhibition, % at 10 µM; CHO-K1 Gal4-SF-1 LBD luciferase reporter; 65,000 compounds, 0.55% hits;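 active means inhibition above the mean inhibition of all tested compounds plus 3 SD, cut at about 48% in these data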;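 further: 0% = SF-1 transfected cells with DMSO and 100% = mock-transfected cells lacking SF-1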
Target sequence (Q13285 whole entry, looked up, the tested form may be a part): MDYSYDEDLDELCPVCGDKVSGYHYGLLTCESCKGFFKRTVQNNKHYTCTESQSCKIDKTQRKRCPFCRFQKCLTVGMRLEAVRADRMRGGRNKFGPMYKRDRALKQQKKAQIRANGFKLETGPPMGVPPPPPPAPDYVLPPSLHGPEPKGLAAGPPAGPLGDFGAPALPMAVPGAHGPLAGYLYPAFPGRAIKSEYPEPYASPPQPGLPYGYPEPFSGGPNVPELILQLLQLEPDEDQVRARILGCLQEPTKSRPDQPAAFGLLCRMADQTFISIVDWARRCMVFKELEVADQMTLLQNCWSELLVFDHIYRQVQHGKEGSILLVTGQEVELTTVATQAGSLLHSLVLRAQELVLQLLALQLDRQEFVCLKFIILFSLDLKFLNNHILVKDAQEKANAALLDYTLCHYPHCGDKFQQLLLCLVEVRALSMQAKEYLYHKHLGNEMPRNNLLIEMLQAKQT
* = called active by the depositor. Only a selection was taken, and hits are over-represented in it overall.

SMILES | SF-1 inh
COc1ccc(-n2nc(C(=O)NCc3ccco3)c3c4ccccc4n(C)c3c2=O)cc1 | 26
Cc1ccc(-c2noc(CCCC(=O)N3CCOCC3)n2)cc1 | 2
CCCc1nnc(NC(=O)CCC(=O)N2CCCCCC2)s1 | 8
CC1CCc2nc(NC(=O)c3ccco3)sc2C1 (stereo not given) | 64*
Cc1csc(SCCN2C(=O)c3ccccc3C2=O)n1 | -65
O=C(c1ccccc1)C(CCC(CN1CCOCC1)C(=O)c1ccccc1)CN1CCOCC1 (stereo not given) | 74*
O=S(=O)(Nc1ccc2c(c1)nc1n2CCOC1)c1ccc(Cl)cc1 | 5
N#CC(C#N)=c1ccc2c(c1)NC1(CCCCC1)N=2 | 65*
O=C(CCCc1cccs1)Nc1nc2c(s1)CCCC2 | -73
Cc1cccc(-n2ncc3c(N(C)Cc4ccccc4)ncnc32)c1 | -64
O=C(CCN1CCN(c2ccccc2)CC1)Nc1nccs1 | 8
O=C(Cc1ccc(Cl)cc1)Nc1ccc(-c2nnc(-c3ccco3)o2)cc1 | 53*
Cc1ccc(-c2csc(N3CCC(NS(=O)(=O)c4ccc5c(c4)OCCO5)CC3)n2)cc1 | 53*
CS(=O)(=O)N1CCN(c2ccccc2NC(=O)Cc2ccccc2)CC1 | 1
Cc1cccc2cc(C#N)c(NCCNC(=O)NC3CCCCC3)nc12 | 15
CCOc1ccc(Nc2cc(C)nc(-n3nc(C)cc3C)n2)cc1 | 65*
NC(=O)c1ccsc1NC(=O)COc1ccccc1 | -68
O=C(Cn1nc(Cc2ccncc2)c2ccccc2c1=O)N1CCc2ccccc2C1 | 12
Cc1cc(NS(=O)(=O)c2ccccc2)n(-c2ccccc2)n1 | 1
CC(=O)c1c(NCCc2ccccc2)cc(C)oc1=O | 8
CCN(CC)c1ccc(NC(=O)C2CC3CCC2C3)cc1 (stereo not given) | -49
N#Cc1c(NC(=O)CN2CCN(S(=O)(=O)c3ccc4c(c3)OCCO4)CC2)sc2c1CCC2 | 4
Cc1ccc2nc(-c3ccccc3)cn2c1 | 89*
Cc1cc(C(=O)CSc2nc3ccccc3o2)c(C)n1C1CC1 | -61
COc1ccccc1-c1nn2c(-c3ccco3)nnc2s1 | -59
SMILES | SF-1 inh
Cn1cccc1C(=O)NC(=O)CSc1nc2ccccc2s1 | 0
c1ccc2nc(-c3nc4ccccc4[nH]3)ccc2c1 | 67*
COc1cccc2sc(Nc3nc(-c4ccccn4)cs3)nc12 | 96*
COc1nc(C)nc2c1sc(=S)n2C | -24
O=C(NC1CCCCC1)c1cc2nc3c(c(C(F)(F)F)n2n1)CCCC3 | -50
COc1ccccc1N1CCN(C(=O)C2C3C=CC4(CN(Cc5ccccc5Cl)C(=O)C24)O3)CC1 (stereo not given) | 17
O=C(Nc1nccs1)c1ccc(Cl)s1 | -58
COc1ccc(N2CC(C(=O)Nc3ccc(N4CCOCC4)cc3)CC2=O)cc1 (stereo not given) | 3
Cc1cc(NC(=O)c2cc(-c3ccccn3)nc3ccccc23)no1 | 7
COC(=O)N(C)CCCC1(C)C(=O)N(C)c2ccc(O)cc21 (stereo not given) | -2
CCN1C(=O)c2ccccc2S(=O)c2ccc(C(=O)NCCCN3CCCC3=O)cc21 (stereo not given) | -33
Cc1ccc(NC(=O)NC2CCCCC2)cc1Cl | -74
COCCCNC(=O)CS(=O)Cc1nc(-c2ccccc2C)oc1C (stereo not given) | -18
CSc1nc(C)c2c(c1C#N)CCCC2 | 0
CCCc1[nH]nc2c1C1(C(=O)N(CC)c3ccccc31)C(C#N)=C(N)O2 (stereo not given) | 12
Cc1ccc(N(C=NC#N)CC(=O)N2CCN(c3ccccc3)CC2)cc1 | 3
O=C(Nc1nc2ccccc2[nH]1)c1ccccc1F | 84*
O=C(c1ccc2c3c(cccc13)C(=O)N(O)C2=O)N1CCCCC1 | 66*
O=C(CCCC(=O)N(CC(=O)NC1CCCCC1)Cc1ccc2c(c1)OCO2)Nc1ccccn1 | 6
COc1cccc(NC(=O)C2CCCN(S(=O)(=O)c3cccc4cccnc34)C2)c1 (stereo not given) | 4
CCCN(CCC)CCSc1nc(O)c(C(C)C)c(=O)[nH]1 | -16
CCOC(=O)c1ccc(NC(=O)CSCc2ccco2)cc1 | -5
CN1CCN(c2ccc(NC(=O)c3ccc4c(c3)OCO4)cc2)CC1 | -61
O=c1c2cnn(-c3ccc(F)cc3)c2ncn1Cc1ccccn1 | -9
O=C(CN1CCN(CC(=O)Nc2ccccn2)CC1)Nc1ccccn1 | 8
SMILES | SF-1 inh
O=C1c2ccccc2C(=O)C1c1ccc2ccccc2n1 | 72*
COc1ccc(C(CC(=O)Nc2nccs2)n2cccc2)cc1 (stereo not given) | -55
O=C(COc1ccc(Cl)cc1)NC1CCSC1=O (stereo not given) | -3
O=C(CCNS(=O)(=O)c1cccc2nonc12)NC1CCCc2ccccc21 (stereo not given) | 5
O=C(Nc1nccs1)c1ccc(COc2ccccc2Br)o1 | -60
CCN=C1SC(C(=O)Nc2cccc(OCC)c2)CC(=O)N1CC (stereo not given) | 24
O=C1CC(CCC(=O)NC2CC2)c2ccccc2N1 (stereo not given) | 2
COc1ccc(-c2cc(C(=O)N3CCCCC3)no2)cc1OC | -77
COc1ccc(-c2nc(C)c(C(C)=O)n2O)cc1OC | 10
O=C(NC1CCCCCC1)C1CCN(C(=O)Cc2ccccc2)CC1 | 18
O=C(c1cccc(COc2ccc(Cl)cc2Cl)c1)N1CCN(c2ccccn2)CC1 | -76
Cc1occc1-c1nnc(SCC(=O)NCc2ccco2)n1CC(C)C | -5
CCOc1ccc(-c2cc(CCCC(=O)NCCc3ccc(OC)c(OC)c3OC)no2)cc1 | 52*
O=C(CN(c1ccc2c(c1)OCCO2)S(=O)(=O)c1ccccc1)NCc1ccco1 | -4
Cc1cc(N2CCN(c3nnnn3-c3ccccc3)CC2)n2ncnc2n1 | -6
C/C=C/c1ccc(OC)c(OC(C)=O)c1 | 7
CCn1c2ccccc2c2cc(Nc3cc(C)nc4ncnn34)ccc21 | 70*
Cc1ccc(S(=O)(=O)c2nc(-c3ccco3)oc2SCC(=O)NCC2CCCO2)cc1 (stereo not given) | -8
CC(C)c1nc2oc3c(N4CCNCC4)ncnc3c2c2c1CCC2 | -15
Cc1c(NC(=O)C(CC(=O)O)NCc2ccco2)c(=O)n(-c2ccccc2)n1C (stereo not given) | -1
CC1CCCN(Cc2nc3c(c(=O)n(C)c(=O)n3C)n2CCCc2ccccc2)C1 (stereo not given) | 14
CCOC(=O)c1[nH]c(C)c(C(=O)Nc2ccccc2F)c1C | -83
CCN(CCCNC(=O)CC1Oc2ccc(C)cc2NC1=O)Cc1ccccc1 (stereo not given) | -8
Cc1occc1C(=O)Nc1ccc2c(c1)CCC2 | -75
Cn1nc(CC(=O)Nc2ccc(N3CCN(C(=O)OC(C)(C)C)CC3)cc2)c2ccccc2c1=O | 63*
SMILES | SF-1 inh
ONC(=Nc1ccccc1)C(=Nc1ccccc1)NO | 7
COc1ccc2nc(N3CCCCC3)c(C#N)cc2c1 | -50
CSC1=C(C#N)C(c2ccc(Cl)cc2)C2=C(CC(C)(C)CC2=O)N1 (stereo not given) | 52*
c1ccc(-c2ccc(-c3ccccn3)nn2)nc1 | 53*
O=C(Nc1ccc2c(c1)OCO2)c1ccc(COc2ccc3c(c2)CCC3)o1 | -61
CC(NC(=O)C1CCC(=O)N1Cc1ccc(F)cc1)c1ccc2c(c1)OCCO2 (stereo not given) | -9
Cc1ccc(Nc2nc(N)nc(CSc3nccn3C)n2)c(C)c1 | -24

Compound activity as filed in PubChem BioAssay.
